SMILES strings stand for the structures. Several values for one entry are separate records, joined by “and”; a condition that tells them apart may be missing. Equal values may be shown once. This is part of a sample that, as a whole, favours compounds with a hit. Of some 83,000 tested, about 20% had one in any assay.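 Compound tested at a single concentration for 48 hours in 96-well plates; a percent growth value below 10 was scored as active.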 Activity calls are given as the source filed them.

The subject of one test is EKVX NSCLC. The test is described as follows: NCI-60 one-dose screen, 48 h (100 = growth as untreated, 0 = no growth, -100 = all killed). Conditions: 1 µM. How it is done:
Growth inhibition of the EKVX human Non-Small Cell Lung tumor cell line is measured as a screen for anti-cancer activity. Cells are grown in 96 well plates and exposed to the test compound for 48 hours. Compounds are tested at a single concentration, which is 10^-5 M for most compounds. The reported endpoint is percent growth (GI% or GIPRCNT), where numbers from 0 - 100% represent growth inhibition, and numbers from -100% - 0 represent cell death. For example, a value of 40 represents 60% growth inhibition. A value of 0 means no net growth occurred over the course of the experiment. A value of -40 indicates 40% of cells at the beginning of the experiment died by the end of the experiment. A value of -100 means all cells are dead at the end of the experiment.
NCI-60 Human Tumor Cell Lines Screen was performed using the standard one-dose NCI protocol, which is described in more detail at https://dtp.cancer.gov/discovery_development/nci-60/default.htm.
Compounds with GIPRCNT values below 10 were considered active. Activity score was based on GIPRCNT using the following formula: […]
Score is 0 for GIPRCNT values of 100 or above, 50 for GIPRCNT values of 0, and 100 for GIPRCNT values of -100.
Consider `CC/C(=C(/c1ccc(O)cc1)c1ccc(OCCN(C)C(=O)CCOCCNC(=O)Cc2ccc3c(c2)CN([C@@H]2CCC(=O)NC2=O)C3=O)cc1)c1ccccc1`, for which the growth was 102% (inactive).

Still in this test, the particulars now being: 10 µM.
For `CC/C(=C(/c1ccc(O)cc1)c1ccc(OCCN(C)C(=O)CCOCCNC(=O)Cc2ccc3c(c2)CN([C@@H]2CCC(=O)NC2=O)C3=O)cc1)c1ccccc1`, the growth was 97.8% (inactive).

Staying with this test, now noted: 10 µM unless noted.
In the case of `NC(=O)c1ccc(-c2ccc3ncnc(N4CCc5cc(F)c(Cl)cc54)c3c2)cn1`, the growth is 19.5% (inactive).

With `O=C1N/C(=N\c2nccs2)S/C1=C\c1ccc([N+](=O)[O-])cc1`, the growth was 14.3% (inactive).

Consider `FC(F)(F)c1cc2c(Cl)ncnc2n1CCN1CCOCC1`, for which the growth was 92.8% (inactive). For the compound `O=C(Cc1c(-c2cccc([N+](=O)[O-])c2)n(-c2ncnc3c2c(-c2ccccc2)c(-c2ccccc2)n3Cc2ccccc2)[nH]c1=O)c1ccc(Cl)c(Cl)c1`, the growth is 11.1% (inactive). Consider `Clc1ccc(-c2nc3ccc(-c4nnc(SCc5ccccc5)o4)cc3[nH]2)cc1`, for which the growth was -24.4% (active). Turning to `O=C1Nc2cc(-c3ccc(NS(=O)(=O)c4ccc(-c5ccccc5)cc4)cc3)ccc2/C1=C/c1ccc[nH]1`, the growth was 10.9% (inactive). For `Nc1cc(-c2c[nH]c3ccc(F)cc23)nc2cc(-c3c[nH]c4ccccc34)nn12`, the growth is 7.95% (active).

Consider `COc1ccc2ccccc2c1/C=C1\SC(=Nc2ccc(O)cc2)NC1=O`, for which the growth is 15.8% (inactive). As for `COC(=O)c1c(C(=O)OC)c2ccc3c4ccccc4ccc3n2c1C(=O)OC`, the growth was 97% (inactive).

For `OC(c1ccccc1)(c1ccccc1)C1CCN(c2ccc3nnc(Cl)n3n2)CC1`, the growth was 19.9% (inactive). Take `N#CC1=C(c2cccs2)Nc2c(c(-c3ccccc3)nn2-c2ccccc2)C12C(=O)Nc1ccc(Br)cc12` (stereo not given): the growth is 7.42% (active).

On to `CNS(=O)(=O)N1CCc2c(Br)c3c(c(OC)c2C1CCc1ccccc1)OCO3` (stereo not given), for which the growth was -6.87% (active).

`CC1=C(C(=O)Nc2ccccc2)C(c2ccc3ccccc3c2)n2c(nc3ccccc32)N1` (stereo not given): the growth is 85% (inactive).

Turning to `O=c1ccc(Cn2c(C(F)(F)F)cc3c(Cl)ncnc32)c[nH]1`, the growth is 95.4% (inactive). Take `Nc1nnc(-c2cncc(Br)c2)c(-c2c[nH]c3ccc(Cl)cc23)n1`: the growth was 78.4% (inactive). Turning to `CC(=O)Nc1cccc(-n2c(COc3ccc(I)cc3)nc3ccccc32)c1`, the growth is 86% (inactive) and 102% (inactive). As to `Fc1ccccc1CNc1nc(SCCN2CCOCC2)nc2c1cnn2CC(Cl)c1ccc(Br)cc1` (stereo not given), the growth was 49% (inactive). As for `CCCCN1C(=O)/C(=C\C(=O)c2cc3ccccc3oc2=O)c2ccccc21`, the growth was 84.5% (inactive). As for `COc1ccc(N=Nc2c(N)nn3c(-c4ccc5c(c4)C=S=C5)ccnc23)cc1`, the growth was 33.9% (inactive). On to `C/C(=N\Nc1ccc(S(N)(=O)=O)cc1)c1cnn(-c2cc(=O)[nH]c3ccc(Br)cc23)c1C`, for which the growth is 72.1% (inactive). Turning to `O=C(Cc1c(-c2ccccc2[N+](=O)[O-])n(-c2ncnc3c2c(-c2ccccc2)c(-c2ccccc2)n3Cc2ccccc2)[nH]c1=O)c1ccc(Cl)c(Cl)c1`, the growth is 14.6% (inactive). `CC1=C(C(=O)OCc2ccccc2)C(c2ccc(N(C)C)cc2)n2c(nc3ccccc32)N1` (stereo not given): the growth was 46% (inactive). Take `COC(=O)CSC1=C(C)C(=O)C(OC)=C(OC)C1=O`: the growth was 91% (inactive). With `COc1ccc(-c2cc(C(=O)N=Nc3c(O)[nH]c4ccc(Cl)cc34)c3ccccc3n2)cc1`, the growth was 21.3% (inactive). As for `O=C(CSc1nnc(-c2ccc(-c3nc4ccc(Cl)cc4[nH]3)cc2)o1)Nc1ccc(Br)cc1`, the growth is 41.9% (inactive).

In the case of `COc1ccc(Nc2ncnc3sc4c(c23)CCN(Cc2ccccc2)C4)cc1`, the growth is 75.8% (inactive). With `COc1cc(C2CC(c3ccc(S(=O)(=O)NCCNc4nc(N(C)C)nc(N5CCOCC5)n4)cc3)=Nc3c(N)nc(N)nc3N2)cc(OC)c1OC` (stereo not given), the growth was 75.4% (inactive). In the case of `Clc1ccc(CNc2nc(SCCN3CCOCC3)nc3c2cnn3CC(Cl)c2ccc(Br)cc2)cc1` (stereo not given), the growth is 31.8% (inactive). Still for that read-out and setting: under `CN1CCN(C(=O)CCN(C(=O)Oc2cc3c(c4ccccc24)[C@H](CCl)CN3C(=O)c2cc3cc(OCCCN4CCC4)ccc3[nH]2)[C@H]2CCSSC2)CC1` stands -89.3% (active); under `Cc1[nH]nc2ccc3nc(-c4cn[nH]c4C(F)(F)F)c4c(c3c12)CCCC4`, -40.5% (active); under `Cc1nn(-c2ccccc2)c2nc(C)n(C(=O)N/N=C/c3cccc([N+](=O)[O-])c3)c(=O)c12`, 49.3% (inactive). Still for that read-out and setting: next, `COc1ccc(-c2cc(-c3ccccc3)c(C#N)c(=O)[nH]2)cc1S(N)(=O)=O`: 95.9% (inactive). As for `CN1CCN(C(=O)Oc2cc3c(c4ccccc24)[C@H](CCl)CN3C(=O)c2cc3cc(OCCCN4CCC4)ccc3[nH]2)[C@@H]2CSSC[C@H]21`, the growth is -50.6% (active). Take `COc1ccc(S(=O)(=O)Nc2ccc(-c3ccc4c(c3)NC(=O)/C4=C\c3ccc[nH]3)cc2)cc1OC`: the growth was -27.8% (active). Still for that read-out and setting: next, `CN(C)c1nc(NCCNS(=O)(=O)c2ccc(C(=O)/C=C/c3ccc(F)cc3)cc2)nc(N2CCOCC2)n1`: 59% (inactive). The same measure, in the same setting: next, `Cc1cccc(-c2ccccc2Oc2ccc3nnc(Cl)n3n2)c1`: 98.2% (inactive).

With `COc1ccc(-c2nnc3c(/C=C/c4ccc(Br)cc4)nc4ccccc4n23)cc1`, the growth is 54% (inactive). Take `CS(=O)(=O)Nc1cccc(-n2cnc3cc(-c4ccc(O)cc4)ccc32)c1`: the growth is 51.6% (inactive).

The values above are taken from PubChem BioAssay (NCI).
